From publication PMC5540273 (PLoS ONE, 2017)

How the values were obtained:
Details in all cases: concentration: 1 μM, replicates: in singlicate; n = 1
PRP4 = system: PRP4
PYK2 = system: T1, PYK2
T1 construct: gene PTK2B

QSK = system: QSK
RAF1 = system: RAF1
RET = system: RET
RIOK1 = system: RIOK1
RIOK2 = system: RIOK2
RIOK3 = system: RIOK3
RIPK1 = system: RIPK1
RIPK2 = system: RIPK2
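Also: KINOMEscan kinase panel screen.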

Row | Structure (SMILES) | %Inh (PRP4) | %Inh (PYK2) | %Inh (QSK) | %Inh (RAF1) | %Inh (RET) | %Inh (RIOK1) | %Inh (RIOK2) | %Inh (RIOK3) | %Inh (RIPK1) | %Inh (RIPK2)
1 | CC(=O)c1c(C)c2cnc(Nc3ccn(C)n3)nc2n(C2CCCC2)c1=O | 0% | 0% | 0% | 0% | 5% | 0% | 24% | 0% | 2% | 0%
2 | CS(=O)(=O)Cc1ccc(Nc2nccc(-c3c(-c4cccc(NC(=O)C5CCCCC5)c4)nn4ncccc34)n2)cc1 [GSK350559] | 1% | 0% | 34% | 0% | 34% | 28% | 0% | 36% | 13% | 5%
3 | COC(=O)C(Cc1ccccc1)NC(=O)NC1CCN(c2ccnc(Nc3ccc(F)cc3)n2)C1 (centres unmarked) [GSK1379714] | 33% | 28% | 0% | 13% | 21% | 24% | 0% | 34% | 18% | 3%
4 | Cc1ccc(NC(=O)Nc2ccc(Cl)c(C(F)(F)F)c2)cc1-c1ccc(C(=O)Nc2ccncc2)cc1 [GSK1398470] | 1% | 4% | 9% | 90% | 28% | 30% | 12% | 13% | 17% | 0%
5 | COc1ccc(-c2coc3ccc(-c4nnc(C)o4)cc23)cc1 | 17% | 0% | 0% | 11% | 0% | 0% | 15% | 0% | 0% | 3%
